Screens deposited in PubChem BioAssay by National Center for Advancing Translational Sciences (NCATS).
LDHA block: blocks human lactate dehydrogenase A | P00338 | actives 0.15% (n = 480,000) | AID 1347041 | purified LDHA, NADH/diaphorase-resazurin fluorescence; hits give low values | activity change, % (values are at about 110 or 230 µM); in the data active = activity change below about -30%; inconclusive = mostly about -25% to -30%
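Human LDH5 at 2 nM final in Tris HCl pH 7.4 with 0.06 mM NADH and 0.2 mM pyruvate, reacted 5 minutes at room temperature. Remaining NADH coupled via diaphorase/resazurin; resorufin fluorescence read at 0 and 20 minutes, normalized to enzyme-free and DMSO wells.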
Nrf2 inh: blocks Nrf2 signaling | A549 ARE-Fluc reporter, luciferase luminescence, 18-24 h | Potency, µM (doses to about 46 µM), hits mostly inhibitors | actives 2.1% (n = 360,000); note: nearly all actives have a fitted effect of over 60% in size
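Reporter: ARE-Fluc in A549. Exposure: 18-24 h, 37 °C, 5% CO2, 5% FBS OPTI-MEM. Readouts: fluorescent cytotoxicity (CellTiter-Fluor), then luminescent Nrf2 signal after BugLite.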
12-LOX inh: inhibitors of human 12S-lipoxygenase ALOX12 | AID 1671190 | P18054 | purified 12hLO, xylenol orange hydroperoxide absorbance | Potency, µM (titrated, usually from 108 µM), hits mostly inhibitors | actives 1.1% (n = 580,000)
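Purified human 12hLO at 150 nM in 25 mM Hepes, 0.01% Triton X-100, pH 7.0, preincubated 15 min at room temperature with compound. Reaction started with 40 uM arachidonic acid, 30 min at room temperature. Hydroperoxide measured by Fe-xylenol orange, 573/405 nm absorbance ratio.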
Nrf2 ARE act: activates Nrf2 signaling; AREc32 ARE-luciferase reporter (MCF7-derived line), luminescence, 24 h; Potency, µM (doses to about 46.1 µM), usual class: activators; actives 0.31% (n = 410,000); note: nearly all actives have a fitted effect of over 65% in size
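Luciferase luminescence (Steady-Glo, 30 min at room temperature) served as the read-out of ARE activation in AREc32 cells treated with compounds for 24 hr at 37 deg C.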
A549 viability: kills or reduces viability of A549 cells in Nrf2 counter-screen; actives 0.16% (n = 390,000); A549 ARE-Fluc cells, CellTiter-Fluor viability, 18-24 h; Potency, µM (titrated, usually from 46 µM), most hits filed as inhibitors; AID 504648
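Cytotoxicity counterscreen: CellTiter-Fluor fluorescence was measured in A549 ARE_Fluc cells after 18-24 h of compound exposure in a concentration series. The subsequent BugLite luminescent read reports ARE-luciferase activity.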
IDH1 R132H inh: human IDH1 R132H inhibition; IDH1-R132H enzyme, NADPH consumption, diaphorase/resazurin fluorescence; AID 602179; actives 0.093% (n = 390,000); Potency, µM (top dose mostly 76.6 µM), most hits filed as inhibitors; note: nearly all actives have a fitted effect of over 65% in size
Target sequence (O75874 whole entry R132H, stated change not applied): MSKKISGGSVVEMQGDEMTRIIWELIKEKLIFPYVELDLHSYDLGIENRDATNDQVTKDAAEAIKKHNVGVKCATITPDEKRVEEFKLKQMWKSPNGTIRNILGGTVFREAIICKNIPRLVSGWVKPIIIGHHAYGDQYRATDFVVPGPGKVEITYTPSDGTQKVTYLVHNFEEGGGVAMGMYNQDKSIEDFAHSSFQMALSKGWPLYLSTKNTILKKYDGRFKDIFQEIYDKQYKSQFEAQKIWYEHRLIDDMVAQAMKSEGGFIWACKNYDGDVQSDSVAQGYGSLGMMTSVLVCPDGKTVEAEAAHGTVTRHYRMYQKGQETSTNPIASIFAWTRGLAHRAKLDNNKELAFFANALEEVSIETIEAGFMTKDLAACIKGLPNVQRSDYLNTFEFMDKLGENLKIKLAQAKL
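IDH1-R132H (0.5 ug/mL dispensed) in pH 7.5 Tris buffer was preincubated 30 min with compound, then given a substrate mix of 0.016 mM NADPH and 2 mM alpha-KG for 80 min at room temperature; remaining NADPH was read by diaphorase/resazurin fluorescence.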
Hits are given with their value; 0 = inactive; ? = inconclusive; - = no result given. Sampled rows, rich in hits. Any-hit rate of the full collection: about 2.7%. Unless noted, calls come from the whole dose curve; as a rule, active = well fitted curve in the direction sought with a large enough effect; inconclusive = small, poorly fitted or top-dose-only effect, or another doubt; inactive = no such curve, though single readings can be large; an effect the other way counts as inactive or inconclusive.

SMILES	LDHA block	Nrf2 inh	12-LOX inh	Nrf2 ARE act	A549 viability	IDH1 R132H inh
O=C(CN(c1ccc(Cl)cc1Cl)S(=O)(=O)c1ccccc1)N1CCCC1	0	-	0	-	-	-
CCCCCCCC1CCC(c2ccc(C(=O)CCN(C)C)cc2)CC1 (stereo not given)	0	-	?	-	-	-
O=C(Cc1ccccc1)N/N=C/c1cccs1	0	0	0	0	0	0
CC(=O)OCC(=O)[C@@]1(O)CC[C@H]2[C@@H]3CCC4=CC(=O)C=C[C@]4(C)[C@H]3C(=O)C[C@@]21C	0	?	0	0	0	0
C/C(CC(C)(C)C1CCCCC1)=N\N=C(N)N	0	-	?	-	-	-
Oc1c(Br)cc(Cl)cc1Cc1cc(Cl)cc(Br)c1O	0	-	28µM	-	-	-
Cc1ccc(S(=O)(=O)SC/C=C/CSS(=O)(=O)c2ccc(C)cc2)cc1	0	12µM	0.71µM	0	0	0
COc1ccc(C(=O)NNC(=O)C(=O)/C=C(\O)c2ccc(C)cc2)cc1	0	0	35.5µM	0	0	0
CCCCN(CC)C(=O)CSc1nc2n[nH]c(C)c2c(=N)n1-c1cccc(C)c1	0	?	0	0	0	0
COc1cc(NC(=O)COc2ccc3c(C)cc(=O)oc3c2)cc(OC)c1	0	-	0	-	-	-
CC(=NNC(=S)Nc1ccc(C)cc1)c1ccccn1	0	?	?	0	12µM	0
COc1cccc(S(=O)(=O)N2CCC3(CC2)CC(N(C)Cc2ccccc2)CCO3)c1 (stereo not given)	-	-	0	-	-	-
Nc1nc(SCc2ccccc2Cl)nc2nc3c(cc12)CCCC3	0	0	0	0	0	0
COc1ccc(C(=O)COC(=O)/C=C/c2c(Cl)nc3sccn23)cc1Br	0	-	0	-	-	-
O=[N+]([O-])c1cc(S(=O)(=O)Nc2ccccc2)ccc1N1CCN(c2ccccc2)CC1	0	18µM	0	0	?	0
CN(C)c1ccc(-c2nnc([C@H]3CCN(CC4CCCCC4)C3)o2)cc1	-	-	0	-	-	-
Cc1ccc(/C=N/Nc2ccc(S(=O)(=O)Nc3ccccc3C(=O)O)cc2[N+](=O)[O-])o1	0	-	14µM	-	-	-
N#C/C(=C\c1cc(Cl)cc(Cl)c1O)C(=O)NC1CCCCC1	0	0	7.1µM	0	0	0
CCOc1ccc(-n2nc3ccc(NC(=O)c4ccc(-c5cccc(Cl)c5)o4)cc3n2)cc1	0	15µM	?	0	0	0
COc1ccc(C(=O)N2CCN(C(=O)c3ccc(-c4ccccc4)cc3)CC2)cc1OC	0	13µM	0	0	0	0
COc1ccc(C2=C(O)C(=O)N(Cc3ccncc3)C2c2ccc(Br)cc2)cc1 (stereo not given)	0	-	?	-	-	-
CCCCCC(=O)N1C[C@H](n2cc(COC(=O)c3ccccc3)nn2)[C@@H](O)C[C@@H]1c1ccc(C)cc1	0	-	39.8µM	0	-	0
CC(C)(C)c1ccc(-c2cc(C[C@H]3CNCC[C@H]3CC(=O)NC3CCCCC3)no2)cc1	-	-	32µM	-	-	-
O=C(NCCN1CCOCC1)c1cc2nc(-c3cccs3)cc(C(F)(F)F)n2n1	0	-	?	-	-	-
CCCn1c2c(c(=N)c3c1CCC3)CCCC2	-36	?	?	0	0	0
SMILES	LDHA block	Nrf2 inh	12-LOX inh	Nrf2 ARE act	A549 viability	IDH1 R132H inh
COCCNC[C@@H]1C=C(C)[C@H](Cc2nnc(-c3ccc(N(C)C)cc3)o2)C[C@H]1C(C)C	-	-	0	-	-	-
CN1CCN(C(=O)c2cnc(Cc3c[nH]c4ccccc34)c(I)c2)CC1	-	-	0	-	-	-
Cc1cccc(C2NC(=O)c3c(sc(C)c3C)N2)c1O (stereo not given)	0	0	0	0	0	0
COC(=O)C(=C/C(C)=C/c1cccs1)C(=O)OC	0	0	0	14µM	0	0
Fc1cccc(-c2nc(COc3ccc(Br)cc3F)co2)c1	0	-	32µM	-	-	-
CC(C)CN1C(=O)/C(=C/c2cccs2)NC1=S	0	?	?	0	0	0
Cn1c(Sc2ncc(C(F)(F)F)cc2Cl)nnc1-c1ccncc1	0	-	0	-	-	-
